Assay [1] addresses Single-stranded DNA cytosine deaminase (Homo sapiens) (UniProt Q9GZX7). Kind of assay: Validation qHTS assay for inhibitors of Activation Induced Cytidine Deaminase (AID): AID signal (AID 1347429). Note: % is set by controls: 0 for no effect and ±100 for the full control effect. Summed up:
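AID+UDG coupled FRET deamination; cpds up to 114 uM final; DJC20/DJC23 substrate, 4 hr RT; NaOH stop, 30 min RT; read Ex 540/Em 590.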

The nature of assay [2]: Primary qHTS for small molecule stabilizers of the endoplasmic reticulum resident proteome: Secreted ER Calcium Modulated Protein (SERCaMP) assay (AID 1508630). Note: % is set by controls: 0 for no effect and ±100 for the full control effect. In a few lines:
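The SH-SY5Y reporter protocol was run at 3 concentrations up to 38.3 uM (primary) or 11 concentrations (follow-up): 16 h compound, 100 nM thapsigargin for 4 h, then extracellular luciferase luminescence.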

Assay [3] deals with Calcium and integrin-binding protein 1 (Homo sapiens) (UniProt Q99828). Kind of assay: Validation qHTS for Identification of Calcium Integrin Binding protein 1 (CIB1) Competitor (AID 1508618). Note: potency is the fitted concentration of half-maximal effect. In a few lines:
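Displacement of FITC-alphaIIb peptide (100 nM) from CIB1-GST (1 uM) is monitored by polarization in quantitative HTS format; buffer carries 5 mM CaCl2 and 125 mM NaCl at pH 7.4, incubations are at room temperature.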

For the next assay, the target named is Papain (Carica papaya) (UniProt P00784). Kind of assay: Primary qHTS assay for inhibitors of the protease papain (AID 1645873).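 Note: papain turnover of Z-FR-AMC read as the AMC fluorescence gain over 10 min.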 Note: potency is the fitted concentration of half-maximal effect.
Papain (Carica papaya), sequence (P00784 whole entry, looked up): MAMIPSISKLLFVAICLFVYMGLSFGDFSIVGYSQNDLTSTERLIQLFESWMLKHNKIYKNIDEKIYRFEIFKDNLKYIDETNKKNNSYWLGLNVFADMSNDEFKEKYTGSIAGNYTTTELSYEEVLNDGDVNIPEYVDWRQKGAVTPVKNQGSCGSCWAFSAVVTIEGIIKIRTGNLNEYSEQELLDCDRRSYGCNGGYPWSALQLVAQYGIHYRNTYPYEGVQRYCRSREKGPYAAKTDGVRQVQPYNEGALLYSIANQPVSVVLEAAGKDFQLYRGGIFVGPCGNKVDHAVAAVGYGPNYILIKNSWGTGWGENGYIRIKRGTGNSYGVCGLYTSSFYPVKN
Assay [4] in a line: Primary qHTS for inhibitors of La Crosse Virus (LACV) - induced cell death in SH-SY5Y cells (AID 1508616).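 Note: top concentration of the series differs between compounds; 0% = infected DMSO wells and 100% = uninfected DMSO wells; higher means more rescue of cells from virus-induced death.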 In a few lines:
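Cytopathicity rescue screen: compounds pinned onto SH-SY5Y cells, which are then infected with LACV (MOI 0.01) and held 6 days at 37C. Percent activity is scaled between infected DMSO control and uninfected DMSO control.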

Assay [5] can be described thus: Confirmatory qHTS for small molecule stabilizers of the endoplasmic reticulum resident proteome: Secreted ER Calcium Modulated Protein (SERCaMP) assay (AID 1508628). Note: nearly all actives have a fitted effect of over 40% in size. Note: potency is the fitted concentration of half-maximal effect. In a few lines: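 GLuc-SERCaMP-expressing SH-SY5Y cells, pretreated 16 h with compound, are challenged with thapsigargin to empty ER calcium stores; after 4 h, coelenterazine is added directly to the medium and luminescence is imaged.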

For assay [6], the target named is Cytochrome P450 2C9 (Homo sapiens) (UniProt P11712). Kind of assay: Cytochrome P450 family 2 subfamily C member 9 (CYP2C9) small molecule antagonists: luciferase biochemical (cell-free) qHTS assay (AID 1645842; active = well fitted curve in the direction sought with a large enough effect in the repeat runs; an effect the other way counts as inactive or inconclusive; note: series mostly up to about 57 µM; % is set by controls: 0 for no effect and ±100 for the full control effect; nearly all actives have a fitted effect of over 55% in size). Summed up: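 P450-Glo CYP2C9 system: proluciferin substrate with enzyme in mix containing 0.4% BSA, 10 min at room temperature, then NADPH regeneration solution added and incubated 1 h at 37C. Detection reagent stopped reaction; luminescence read after 20 min as RLU.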
Cytochrome P450 2C9 (Homo sapiens), sequence (P11712 whole entry, looked up): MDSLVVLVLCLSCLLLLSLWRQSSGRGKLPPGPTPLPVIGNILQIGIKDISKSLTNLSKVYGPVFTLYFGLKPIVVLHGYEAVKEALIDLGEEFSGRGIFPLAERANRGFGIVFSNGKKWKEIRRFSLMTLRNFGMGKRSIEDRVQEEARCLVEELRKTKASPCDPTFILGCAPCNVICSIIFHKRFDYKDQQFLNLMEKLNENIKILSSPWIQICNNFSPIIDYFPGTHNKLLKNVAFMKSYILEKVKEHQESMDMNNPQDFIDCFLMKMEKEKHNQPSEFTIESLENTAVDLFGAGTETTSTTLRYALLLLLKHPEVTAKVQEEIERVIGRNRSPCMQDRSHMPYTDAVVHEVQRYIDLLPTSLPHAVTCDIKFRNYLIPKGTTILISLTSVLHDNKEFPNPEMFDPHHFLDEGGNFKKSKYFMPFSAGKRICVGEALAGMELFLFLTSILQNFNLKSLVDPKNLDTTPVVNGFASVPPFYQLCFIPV

Assay [7] is described as follows: Cell Viability qHTS for small molecule stabilizers of the endoplasmic reticulum resident proteome (AID 1508629).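 Note: human SH-SY5Y neuroblastoma cells carrying the GLuc-SERCaMP reporter; compound exposure about 46 h in total before the viability read; % is set by controls: 0 for no effect and ±100 for the full control effect.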 As to conditions: cell viability counter-screen, 100 nM thapsigargin for final 4 h.
Assay [8] can be described thus: Counterscreen qHTS for small molecule stabilizers of the endoplasmic reticulum resident proteome: GLuc-NoTag assay (AID 1508627).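 Note: SH-SY5Y cells given compound then 100 nM thapsigargin to empty ER calcium; series mostly up to about 76 µM; 0% = thapsigargin alone and -100% = DMSO vehicle control.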 Summed up: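 Counterscreen line: SH-SY5Y-GLuc-NoTag. Seed, 5 h; compound, 19 h; thapsigargin 100 nM, 4 h; 37C/5% CO2. Readout: secreted GLuc luminescence, coelenterazine 0.07x final, no lysis.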

Unmarked numbers belong to inactive results. Inconclusive results are not listed. The source made the active and inactive calls. Unless noted, calls come from the whole dose curve; as a rule, active = well fitted curve in the direction sought with a large enough effect; inconclusive = small, poorly fitted or top-dose-only effect, or another doubt; inactive = no such curve, though single readings can be large; an effect the other way counts as inactive or inconclusive.

Calcium and integrin-binding protein 1 (Homo sapiens), sequence (Q99828 whole entry, looked up): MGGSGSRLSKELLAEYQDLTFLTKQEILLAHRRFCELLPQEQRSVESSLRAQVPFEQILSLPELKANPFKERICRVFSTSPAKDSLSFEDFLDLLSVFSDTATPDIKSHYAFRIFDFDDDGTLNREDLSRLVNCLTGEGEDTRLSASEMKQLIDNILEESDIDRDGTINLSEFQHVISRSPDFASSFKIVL
Single-stranded DNA cytosine deaminase (Homo sapiens), sequence (Q9GZX7 whole entry, looked up): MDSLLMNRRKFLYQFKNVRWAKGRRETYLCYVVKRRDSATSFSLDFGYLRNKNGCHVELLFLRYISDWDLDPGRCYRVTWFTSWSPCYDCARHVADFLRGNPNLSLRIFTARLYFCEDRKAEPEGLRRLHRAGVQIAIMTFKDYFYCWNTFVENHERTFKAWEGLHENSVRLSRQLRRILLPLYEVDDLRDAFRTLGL

On to `Nc1ccc(-c2nc3ccc(-c4nc5ccc(N)cc5[nH]4)cc3[nH]2)cc1`, for which the Potency result in assay [1] and in [2] was “inactive” in each case.

On to `O=C1OC(=O)C2C3CCC(O3)C12` (stereo not drawn), for which the Potency entry (in assay [1]; in assay [3]; in [2]; with Papain (Carica papaya)) was “inactive” in each case.

Take `Cn1c(=O)c2[nH]c(C3CCCC3)nc2n(C)c1=O`: the Potency result in [1] and in [3] was “inactive” in each case.

As for `CC1C(=O)N(C)C(=O)c2nc[nH]c21` (stereo not drawn), the Potency result (in [1]; in assay [4]; in the assay with Papain (Carica papaya)) was “inactive” throughout.

Turning to `S=C(S)N1CCCC1`, the Potency result (in [1]; in [3]; in assay [2]; with Papain (Carica papaya)) was “inactive” in each case.

As to `O=c1[nH]c(=S)[nH]c(-c2ccccc2)c1Cc1c(O)ccc2ccccc12`, the Potency result in assay [4], in assay [3] and in [2] was “inactive” throughout.

As for `NS(=O)(=O)c1cccc2c1c([N+](=O)[O-])cc1nc(O)c(O)nc12`, the Potency entry in assay [4] was “inactive”.

For `CCCn1c(=O)c2[nH]c(C3CCCC3)nc2n(CCC)c1=O`, the Potency result (in [1]; in [3]; with Papain (Carica papaya)) was “inactive” each time.

Regarding `CCN(c1nc(N)c(C(=O)N=C(N)N)nc1Cl)C(C)C`, the Potency result (in assay [1]; in assay [3]; in the assay with Papain (Carica papaya)) was “inactive” throughout.

`Cc1nc2c(OCc3ccccc3)cccn2c1CC#N`: the Potency result (in assay [4]; in assay [3]; in assay [2]; with Papain (Carica papaya)) was “inactive” in each case.

For `CN1CCN(c2nc3cc(C(F)(F)F)ccc3n3cccc23)CC1`, the Potency result (in assay [1]; in the assay with Papain (Carica papaya)) was “inactive” each time.

As for `O=c1cc(O)cc(/C=C/c2ccc(O)c(O)c2)o1`, the Potency entry in [1] and in assay [3] was “inactive” each time. Moreover, the Potency in [5] was 20 µM (active).

Turning to `COc1ccc(C(=O)NCc2cccnc2)cc1C(=O)NCc1cccnc1`, the Potency entry (in assay [4]; in assay [3]; in assay [2]; in the assay with Papain (Carica papaya)) was “inactive” in each case.

As to `CN(C)CCCc1cc(C(=O)Nc2ccc(-c3ccncc3)cc2)ccc1O`, the Potency result (in assay [4]; in assay [3]; in assay [2]; with Papain (Carica papaya)) was “inactive” in each case.

With `CC(C)NC[C@H](O)COc1cccc2ccccc12`, the Potency result (in assay [4]; in [3]; in [2]; with Papain (Carica papaya)) was “inactive” throughout. In [6], the result was inactive.

For the compound `CN1Cc2sccc2C(c2ccc(O)c(O)c2)C1` (stereo not drawn), the Potency entry (in assay [1]; in assay [4]; with Papain (Carica papaya)) was “inactive” in each case.

As to `CCCOC(=O)c1c(-c2ccccc2)nc(CC)c(C(=O)SCC)c1CCC`, the Potency entry (in assay [4]; in [3]; in assay [2]; with Papain (Carica papaya)) was “inactive” throughout.

As to `CN1CCCC1CCOC(C)(c1ccccc1)c1ccc(Cl)cc1` (stereo not drawn), the Potency entry (in assay [1]; in assay [3]; with Papain (Carica papaya)) was “inactive” in each case. Besides, in [7], the max response was 8.32%.

As to `CCCCS(=N)(=O)CC[C@H](N)C(=O)O` (stereo partly drawn), the Potency entry (in [1]; in [4]; with Papain (Carica papaya)) was “inactive” in each case.

In the case of `Nc1ccc2c3c(cccc13)C(=O)NC2=O`, the Potency result in assay [1] and in assay [2] was “inactive” in each case. Further, the Potency in assay [3] is 2.51 µM (active).

As to `CN1C2CCC1CC(OC(c1ccccc1)c1ccccc1)C2` (stereo not drawn), the Potency result (in assay [1]; in assay [3]; in [8]; with Papain (Carica papaya)) was “inactive” in each case.

For the compound `CCCn1c(=O)c2c(ncn2C)n(CCC)c1=O`, the Potency result (in assay [4]; in [3]; in assay [2]; with Papain (Carica papaya)) was “inactive” throughout.

For `c1ccc(CN2CCC3(CCCc4ccccc43)CC2)cc1`, the Potency result (in assay [1]; in [3]; in assay [2]; with Papain (Carica papaya)) was “inactive” in each case.

As for `O=c1cc(-c2ccccc2F)[nH]c2cc3c(cc12)OCO3`, the Potency entry in assay [1], in [3] and in assay [2] was “inactive” throughout.

Take `CCCCCCCCCCCCCCCCCCOC[C@H](COP(=O)([O-])OCC[N+](C)(C)C)OC`: the Potency entry (in assay [1]; in assay [3]; in assay [2]; with Papain (Carica papaya)) was “inactive” in each case.

Take `Nc1nc2ccc(Cl)cc2c2nc(-c3ccco3)nn12`: the Potency entry in assay [1], in [3] and in assay [2] was “inactive” throughout. For the same compound, the Potency with Papain (Carica papaya) was 22.4 µM (active).

As to `NC(N)=NC(N)=Nc1ccccc1`, the Potency entry (in [4]; in assay [3]; in [8]; in assay [5]; with Papain (Carica papaya)) was “inactive” each time.

As for `CN(C)CCC(c1ccc(Br)cc1)c1ccccn1` (stereo not drawn), the Potency entry (in assay [1]; in [3]; in assay [2]; with Papain (Carica papaya)) was “inactive” in each case.

In the case of `N#Cc1cc([N+](=O)[O-])c2sc(C(N)=O)[n+]([O-])c2c1`, the Potency result (in [1]; in assay [3]; in assay [8]; in assay [5]; with Papain (Carica papaya)) was “inactive” each time.

On to `O=c1cc(-c2ccccc2)[nH]c2nc(Cl)ccc12`, for which the Potency entry (in [1]; in assay [3]; in assay [2]; with Papain (Carica papaya)) was “inactive” throughout.

For the compound `NCCCNCCCCNCCCN`, the Potency entry (in assay [4]; in assay [3]; in [2]; in the assay with Papain (Carica papaya)) was “inactive” in each case.

As for `CCN(CC)CCCCCCCCOC(=O)c1cc(OC)c(OC)c(OC)c1`, the Potency entry (in [1]; in assay [3]; with Papain (Carica papaya)) was “inactive” in each case.

Take `O=C(O)Cc1c[nH]c2ccc(O)cc12`: the Potency entry (in assay [1]; in assay [3]; in the assay with Papain (Carica papaya)) was “inactive” throughout.

Turning to `O=c1oc(Cl)c(Cl)c2ccccc12`, the Potency entry (in assay [1]; in assay [2]; with Papain (Carica papaya)) was “inactive” in each case.

Source of the values: PubChem BioAssay (NCATS).
